A selection: hits, their analogues and other compounds. The true share with any hit is near 17%.
DT40 TDP1 CPT: growth inhibition of DT40 Tdp1-/-;hTDP1 cells with camptothecin (screen for TDP1 inhibitors) | chicken DT40 Tdp1-/-;hTDP1 cells + 20 nM CPT, ATP luminescence, 48 h | 420,000 tested, 12% active | AID 686979 | Potency, µM (top dose mostly 46.2 µM), inactives show top-dose activity change, negative = growth inhibition, most hits filed as inhibitors; further: on the % scale 0 is the no-effect control and ±100 the full control effect; nearly all actives have a fitted effect of over 55% in size
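Cell growth measured by CellTiter-Glo luminescence after a minimum 48 h, 37 C compound exposure with 20 nM CPT in Tdp1-knockout DT40 cells stably expressing hTDP1, seeded 400/well; qHTS titration format.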
HT1080-NT tox: kills 2HG-producing HT-1080-NT fibrosarcoma cells. AID 686970. 360,000 tested, 1.6% active. Potency, µM (top dose mostly 46.1 µM), for inactives: at the highest dose activity, negative = less viability, actives largely listed as cytotoxic. HT-1080-NT fibrosarcoma viability, CellTiter-Glo ATP luminescence, 48 h;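 further: NT is the 2HG producing partner of a matched IDH1 knockdown line; 0% = DMSO-treated cells and -100% = media-only wells without cells; nearly all actives have a fitted effect of over 55% in size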
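Fibrosarcoma NT cells, 750 per well in 5% FBS RPMI, were exposed to compound for 48 hours. Viability: CellTiter-Glo luminescence.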
TGFb inhibitor: inhibitors of TGF-b signaling; AID 588855; 410,000 tested, 1.2% active; HepG2 CAGA-GFP TGF-b/SMAD3 reporter, GFP fluorescence, 18 h; TGF-beta stimulated, 500 pg/mL final; Potency, µM (titrated, usually from 46.1 µM), without a hit: at the highest dose activity, negative = inhibition, most hits filed as inhibitors; further: on the % scale 0 is the no-effect control and ±100 the full control effect; nearly all actives have a fitted effect of over 65% in size
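First, reporter cells (HEPG2 CAGA-GFP) rested 2 h at 37 degrees C. Next, compounds were pinned in and TGF-beta added to 500 pg/mL final. After 18 h, GFP was imaged per cell and summed per well.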
TDP1 cell noCPT: qHTS for Inhibitors of human tyrosyl-DNA phosphodiesterase 1 (TDP1): qHTS in cells in absence of CPT; DT40 Tdp1-/- hTDP1 cells, no CPT, ATP luminescence, 48 h; Potency, µM (top dose mostly 46.2 µM), for the others: at the highest dose activity change, negative = growth inhibition, hits mostly inhibitors; 420,000 tested, 15% active; AID 686978, 2013; further: on the % scale 0 is the no-effect control and ±100 the full control effect; nearly all actives have a fitted effect of over 55% in size
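No-CPT arm: Tdp1-/-;hTDP1 DT40 cells (400/well) plus compounds, incubated ≥48 hr at 37 °C. Readout CellTiter-Glo luminescence.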
HepG2 tox: kills HepG2 cells in TGF-b inhibitor counter-screen. HepG2 CAGA-GFP viability, ATP luminescence, 18 h. Potency, µM (series often up to 46.1 µM), without a hit: top-dose activity change, negative = cytotoxicity, most hits filed as cytotoxic. 410,000 tested, 0.76% active. AID 588856
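CellTiter-Glo luminescence gave cytotoxicity after 18 hours at 37 degrees C. The cells were HepG2 CAGA-GFP in 1% FBS DMEM, stimulated with 500 pg/mL TGF-beta after compound addition. %Activity was normalised to no-cell wells (complete cell-killing) and DMSO (no toxicity), and curves were fitted and classified.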
HT1080 IDH1KD tx: HT-1080 IDH1 knockdown cell toxicity (counter line); Potency, µM (top dose mostly 46.1 µM), inactives show at the top dose activity, negative = toxicity, hits mostly cytotoxic; HT-1080 IDH1 knockdown viability, ATP luminescence, 48 h; 360,000 tested, 2% active;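 further: 0% = DMSO wells and -100% = cell-free medium wells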
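% activity derives from luminescence (CellTiter-Glo), normalised to DMSO and no-cell wells. HT-1080-IDH1KD cells, 750/well, had 48 h compound exposure at 37 °C.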
Active calls of the source: *; ! = a repeat was not active. The call rests on the fitted dose curve; in most records, active means well fitted curve in the direction sought with a large enough effect; inconclusive means small, poorly fitted or top-dose-only effect, or another doubt; inactive means no such curve, though single readings can be large; an effect the other way counts as inactive or inconclusive. Potency means the concentration at half of the fitted maximal effect.

For COc1ccc(C(CNC(=O)c2oc3ccc(Br)cc3c2C)N2CCCCC2)cc1 (stereo unspecified) the results were DT40 TDP1 CPT 13µM*, HT1080-NT tox 4.7%, TGFb inhibitor 4.5%, TDP1 cell noCPT 9.2µM*, HepG2 tox 10.3% and HT1080 IDH1KD tx 7.4%.
Cc1nc2ccccn2c1C(=O)CSc1ccc(Cl)cc1Cl was read as DT40 TDP1 CPT inconclusive, HT1080-NT tox -5.4%, TGFb inhibitor 0.4%, TDP1 cell noCPT 18.4µM*, HepG2 tox -13.1% and HT1080 IDH1KD tx 3.7%.
C/C=C1\COC(C(=O)NCCCN2CCCC2=O)(C(F)(F)F)C=C1C=C(C)C (stereo unspecified) was read as DT40 TDP1 CPT 20.6µM*, HT1080-NT tox 1.2%, TGFb inhibitor inconclusive, TDP1 cell noCPT 18.4µM*, HepG2 tox 11.2µM*! and HT1080 IDH1KD tx 9.3%.
For CCCCN(Cc1ccccc1)S(=O)(=O)c1ccc2c(c1)CC(C)N2C(=O)CC (stereo unspecified) the results were DT40 TDP1 CPT 23.1µM*, TGFb inhibitor inconclusive, TDP1 cell noCPT inconclusive and HepG2 tox -28.1%.
Screening COC(=O)CN1C(=O)C2(C(C#N)=C(N)Oc3c2c(C)nn3-c2ccccc2)c2ccccc21 (stereo unspecified) returned DT40 TDP1 CPT inconclusive, HT1080-NT tox inconclusive, TGFb inhibitor inconclusive, TDP1 cell noCPT 20.6µM*, HepG2 tox -36.9% and HT1080 IDH1KD tx inconclusive.
`O=c1c2ccccc2nc(-c2ccco2)n1CCc1ccc(O)cc1` gave DT40 TDP1 CPT inconclusive, HT1080-NT tox -28.0%, TGFb inhibitor 13.1%, TDP1 cell noCPT 5.8µM*, HepG2 tox -9.9% and HT1080 IDH1KD tx -22.8%.
Screening CCOC(=O)Cc1csc(NC(=O)Cn2cnc3c2c(=O)n(C)c(=O)n3C)n1 returned DT40 TDP1 CPT 16.4µM*, HT1080-NT tox 9.4%, TGFb inhibitor 2.7%, TDP1 cell noCPT -79.6%, HepG2 tox -13.2% and HT1080 IDH1KD tx 0.0%.
Screening O=C(NCc1ccccc1F)C(=O)NCC(c1ccco1)S(=O)(=O)c1cccs1 (stereo unspecified) returned DT40 TDP1 CPT inconclusive, TGFb inhibitor 11.7%, TDP1 cell noCPT inconclusive and HepG2 tox 4.5%.
For C=CCOc1ccccc1CNCCc1ccc(S(N)(=O)=O)cc1 the results were DT40 TDP1 CPT -19.3%, HT1080-NT tox 2.8%, TGFb inhibitor 18.2%, TDP1 cell noCPT -19.0%, HepG2 tox -7.0% and HT1080 IDH1KD tx -5.6%.
CCOC(=O)c1ccc(NC2=CC(c3ccc(F)cc3)N(c3ccc(C(=O)OCC)cc3)C2=O)cc1 (stereo unspecified) was read as DT40 TDP1 CPT 16.4µM*, TGFb inhibitor -3.4%, TDP1 cell noCPT 18.4µM* and HepG2 tox -7.7%.
`O=C(CN1C(=O)/C(=C\c2ccccc2Cl)Sc2ccccc21)NCCCN1CCOCC1` gave DT40 TDP1 CPT inconclusive, HT1080-NT tox inconclusive, TGFb inhibitor 0.1%, TDP1 cell noCPT inconclusive, HepG2 tox -24.3% and HT1080 IDH1KD tx inconclusive.
`c1cc2c3c(cccc3c1)NN=N2` gave DT40 TDP1 CPT inconclusive, HT1080-NT tox 4.0%, TGFb inhibitor -2.6%, TDP1 cell noCPT inconclusive, HepG2 tox 5.1% and HT1080 IDH1KD tx 6.8%.
Screening COCCNc1nc(-c2ccc(Cl)cc2C)c2sccc2n1 returned DT40 TDP1 CPT inconclusive, HT1080-NT tox inconclusive, TGFb inhibitor -16.2%, TDP1 cell noCPT inconclusive, HepG2 tox -0.1% and HT1080 IDH1KD tx -4.2%.
O=C(OCN1C(=O)c2ccccc2C1=O)c1cccc(OC(F)F)c1 was read as DT40 TDP1 CPT -2.6%, HT1080-NT tox 9.6%, TGFb inhibitor -0.7%, TDP1 cell noCPT 3.8%, HepG2 tox 9.8% and HT1080 IDH1KD tx 13.6%.

Screens from PubChem.
